M1 PAM parental: nonselective calcium activators in parental CHO-K1 cells, primary screen, counter-screen for M1 PAM project, cell-based, Fluo-8 calcium fluorescence, full deck, 1536-well. ATP EC20; 0% at ATP EC20, 100% at ATP max. activation, % at 3 µM. actives 0.02% (n = 360,000);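 active means activation above the run cutoff, the mean activation of all test compounds plus 3 SD, cut at about 40% in these data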;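 further: peak over basal fluorescence ratio in a 140 s read after ATP addition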
CHO-K1 Ca antag: nonselective inhibitor or artifact in parental CHO-K1 cells. ATP-induced calcium, Fluo-8 fluorescence. inhibition, % at 3 µM. actives 0.6% (n = 360,000). AID 602250;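 active means inhibition above a per-plate cutoff, the plate's mean sample inhibition plus 3 SD, cut at about 24% in these data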;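 further: 0% = DMSO plus EC80 ATP and 100% = DMSO alone without ATP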
CHRM1 antagonist: human M1 muscarinic receptor antagonists, primary screen, CHO-K1 cells, Fluo-8 calcium fluorescence, 1536-well. Muscarinic acetylcholine receptor M1 (Homo sapiens), P11229. CHO-K1 hM1, ACh EC80 antagonist. inhibition, % at 3 µM. actives 1.3% (n = 360,000). AID 588852, 2011;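 active means percent inhibition above its own plate's cutoff, namely the mean of that plate's compound wells plus 3 SD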;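 further: peak over basal fluorescence ratio during 140 s after agonist addition; 0% = ACh EC80 plus DMSO and 100% = DMSO alone without agonist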
Target sequence (P11229 whole entry, looked up): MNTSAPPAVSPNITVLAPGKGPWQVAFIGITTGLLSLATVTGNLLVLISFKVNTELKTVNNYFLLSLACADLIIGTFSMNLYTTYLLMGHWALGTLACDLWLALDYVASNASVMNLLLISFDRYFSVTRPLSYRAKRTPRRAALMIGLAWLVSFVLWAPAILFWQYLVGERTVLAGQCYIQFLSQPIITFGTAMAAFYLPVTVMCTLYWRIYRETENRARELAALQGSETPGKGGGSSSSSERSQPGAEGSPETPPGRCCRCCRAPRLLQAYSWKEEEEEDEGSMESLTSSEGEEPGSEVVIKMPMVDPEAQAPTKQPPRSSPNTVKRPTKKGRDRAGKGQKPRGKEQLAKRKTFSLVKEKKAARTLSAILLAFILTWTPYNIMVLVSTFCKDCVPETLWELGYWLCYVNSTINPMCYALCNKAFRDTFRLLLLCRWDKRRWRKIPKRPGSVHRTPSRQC
M1 ag: human M1 muscarinic receptor agonists, primary screen, Fluo-8 calcium fluorescence, CHO-K1 cells, HTS; Muscarinic acetylcholine receptor M1 (Homo sapiens), P11229; CHO-K1 hM1, agonist mode; 0% DMSO, 100% acetylcholine EC100; activation, % at 3 µM; actives 0.33% (n = 360,000); AID 588814, 2011;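 active means activation above the run's mean compound activation plus 3 SD, cut at about 16% in these data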;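 further: peak over basal fluorescence ratio within a 140 s kinetic read after compound addition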
CHO-K1 Ca ag: counter-screen for M1 agonists: effect in parental CHO-K1 cells | Fluo-8 calcium fluorescence; scaled to maximal ATP response, vehicle zero | activation, % at 3 µM | actives 0.48% (n = 360,000); in the data active means activation above about 15%;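 further: untransfected CHO-K1 host cells lacking M1 receptor as counterscreen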
M1 PAM: human M1 muscarinic receptor positive allosteric modulators, primary screen, CHO-K1 cells, Fluo-8 calcium fluorescence, 1536-well; AID 588819, 2011; actives 0.088% (n = 360,000); CHO-K1 hM1, ACh EC20; 0% = ACh EC20, 100% = maximal ACh; activation, % at 3 µM; Muscarinic acetylcholine receptor M1 (Homo sapiens), P11229; in the data active means activation above about 19%, passing the limit was not always enough
* hit, by the source's call. An excerpt weighted towards active compounds, which were near 2.4% of everything screened.

Results for CCOC(=O)C1=C(COC(=O)COc2ccc(C(C)=O)cc2)NC(=O)NC1C (stereo not given) ?
M1 PAM parental: -14.7; CHO-K1 Ca antag: 1.7; CHRM1 antagonist: -2.1; M1 ag: 0.6; CHO-K1 Ca ag: 5.4; M1 PAM: -1.8

How did O=C1NC(c2ccc(F)cc2)Oc2ccccc21 (stereo not given) do in these assays?
M1 PAM parental: -5.1; CHO-K1 Ca antag: -7.2; CHRM1 antagonist: -1.2; M1 ag: -1.8; CHO-K1 Ca ag: 1.2; M1 PAM: 1.4

How did Cc1cc(Cl)c(OCCOCCN2CCC(C)CC2)c(Br)c1 do in these assays?
M1 PAM parental: -12.9; CHO-K1 Ca antag: 14.5; CHRM1 antagonist: 55.1*; M1 ag: -10.3; CHO-K1 Ca ag: 0.4; M1 PAM: -24.3

What do the screens show for `Cc1ccccc1CSc1nn2c(=O)c(C)nnc2s1`?
M1 PAM parental: -19.6; CHO-K1 Ca antag: 23.8*; CHRM1 antagonist: 25.7; M1 ag: -4.2; CHO-K1 Ca ag: -0.1; M1 PAM: -8.9

How did Cc1cccc(Nc2nc(N)nc(N)c2N=O)c1 do in these assays?
M1 PAM parental: 0.9; CHO-K1 Ca antag: -1.2; CHRM1 antagonist: -8.0; M1 ag: 24.2*; CHO-K1 Ca ag: 28.6*; M1 PAM: 6.9

What do the screens show for `CCOC(=O)Nc1ccc2c(c1)N(C(=O)CCN(CC)CC)c1ccccc1S2=O` (stereo not given)?
M1 PAM parental: 12.6; CHO-K1 Ca antag: -9.7; CHRM1 antagonist: 59.3*; M1 ag: -9.0; CHO-K1 Ca ag: 1.4; M1 PAM: -27.2

Results for C[C@@H](NC(=O)Cn1cnc2c(NCc3ccccc3)ncnc21)c1cccc2ccccc12 ?
M1 PAM parental: -3.6; CHO-K1 Ca antag: 2.2; CHRM1 antagonist: -10.2; M1 ag: 47.7*; CHO-K1 Ca ag: 1.6; M1 PAM: 9.1

Results for C=CCn1c(SC)nnc1-c1ccc2ncccc2c1 ?
M1 PAM parental: 14.5; CHO-K1 Ca antag: 1.8; CHRM1 antagonist: -6.7; M1 ag: 2.2; CHO-K1 Ca ag: 16.9*; M1 PAM: 7.0

Results for O=C(CCCOC(=O)c1ccc(O)cc1O)c1ccc(Br)cc1 ?
M1 PAM parental: -8.2; CHO-K1 Ca antag: 9.3; CHRM1 antagonist: 19.2*; M1 ag: 0.4; CHO-K1 Ca ag: 6.7; M1 PAM: -12.3

Results for COC(=O)c1c(C)[nH]c(C(=O)COC(=O)CCc2ccc(OC)c(OC)c2)c1C ?
M1 PAM parental: 14.2; CHO-K1 Ca antag: -5.0; CHRM1 antagonist: -3.8; M1 ag: -0.8; CHO-K1 Ca ag: 0.1; M1 PAM: 8.4

How did O=C(O)c1ccccc1NS(=O)(=O)c1cccc(NS(=O)(=O)c2cc(Br)ccc2Br)c1 do in these assays?
M1 PAM parental: 12.5; CHO-K1 Ca antag: -7.6; CHRM1 antagonist: -18.8; M1 ag: -3.5; CHO-K1 Ca ag: 0.0; M1 PAM: 9.6

What do the screens show for `CCCCNC(=O)C1c2ccccc2OCC(=O)N1C1CC1` (stereo not given)?
M1 PAM parental: 19.7; CHO-K1 Ca antag: -11.0; CHO-K1 Ca ag: 1.1

How did Cc1nn(CC(O)CN2c3ccccc3Sc3ccccc32)c(C)c1Br (stereo not given) do in these assays?
M1 PAM parental: -5.3; CHO-K1 Ca antag: -13.5; CHRM1 antagonist: 4.2; M1 ag: -1.7; CHO-K1 Ca ag: 18.4*; M1 PAM: -2.3

Results for CC(C)(C)c1ccc(OCC(=O)Nc2ccncc2)cc1 ?
M1 PAM parental: -15.7; CHO-K1 Ca antag: 15.9; CHRM1 antagonist: 27.0; M1 ag: 0.5; CHO-K1 Ca ag: 9.9; M1 PAM: -9.2

Results for NS(=O)(=O)c1ccc(CCNC(=O)c2ccccc2F)cc1 ?
M1 PAM parental: -9.9; CHO-K1 Ca antag: 27.9*; CHRM1 antagonist: 8.0; M1 ag: -3.9; CHO-K1 Ca ag: 0.1; M1 PAM: -6.0

Results for CN(Cc1ccc(OC(F)F)cc1)C(=O)c1cccc(S(=O)(=O)N2CCN(Cc3ccccc3)CC2)c1 ?
M1 PAM parental: -7.1; CHO-K1 Ca antag: 12.4; CHRM1 antagonist: 32.6*; M1 ag: -3.2; CHO-K1 Ca ag: 11.1; M1 PAM: -14.4

How did C/C(=N\Nc1ccccn1)c1ccc(OC(F)F)cc1 do in these assays?
M1 PAM parental: 16.3; CHO-K1 Ca antag: -2.3; CHRM1 antagonist: -8.0; M1 ag: -5.8; CHO-K1 Ca ag: 16.7*; M1 PAM: 4.5

Results for Cc1ccc(-c2cc(C(=O)OCC(=O)NC3CC3)c3ccccc3n2)cc1 ?
M1 PAM parental: 8.7; CHO-K1 Ca antag: -15.7; CHRM1 antagonist: -7.8; M1 ag: -5.8; CHO-K1 Ca ag: 0.6; M1 PAM: 1.8

Results for Cc1cc(C(=O)NC2CCCc3c2cnn3-c2ccc(C)c(C)c2)n(C)n1 (stereo not given) ?
M1 PAM parental: -26.2; CHO-K1 Ca antag: 25.3*; CHRM1 antagonist: 43.6*; M1 ag: 1.5; CHO-K1 Ca ag: 13.5; M1 PAM: -11.3

Results for Cc1cc(C)c(NC(=O)NC(=O)C(Cl)(Cl)Cl)c(C)c1 ?
M1 PAM parental: 1.2; CHO-K1 Ca antag: -17.1; CHRM1 antagonist: 10.4; M1 ag: -2.9; CHO-K1 Ca ag: 0.4; M1 PAM: 1.4

Results for COc1ccc(NC(=O)Nc2ccc([N+](=O)[O-])cc2)cn1 ?
M1 PAM parental: -15.3; CHO-K1 Ca antag: 18.2; CHRM1 antagonist: 22.9; M1 ag: 7.9; CHO-K1 Ca ag: 16.2*; M1 PAM: -5.2

What do the screens show for `Cc1cccc(Cc2c(C)nc3nc(SCC(=O)O)nn3c2C)c1`?
M1 PAM parental: -6.2; CHO-K1 Ca antag: -8.4; CHRM1 antagonist: 1.2; M1 ag: -0.6; CHO-K1 Ca ag: -0.5; M1 PAM: 6.5

What do the screens show for `CC1=C(C)CC(C(=O)NC2CCCC2)C(C(=O)O)C1` (stereo not given)?
M1 PAM parental: 14.6; CHO-K1 Ca antag: -5.4; CHRM1 antagonist: -7.2; M1 ag: -0.4; CHO-K1 Ca ag: 0.5; M1 PAM: 10.3

What do the screens show for `CC(O)CN(C)CC/C=C1/c2ccccc2CSc2ccccc21` (stereo not given)?
M1 PAM parental: -7.4; CHO-K1 Ca antag: 8.2; CHRM1 antagonist: 62.9*; M1 ag: -10.3; CHO-K1 Ca ag: 0.5; M1 PAM: -24.4

What do the screens show for `COc1ccccc1C(CNC(=O)c1cccc(S(=O)(=O)Nc2ccc(C)cc2)c1)N1CCCC1` (stereo not given)?
M1 PAM parental: 17.9; CHO-K1 Ca antag: -0.8; CHRM1 antagonist: 77.6*; M1 ag: -7.2; CHO-K1 Ca ag: 2.6; M1 PAM: -23.1

Screens (PubChem)
